From PubChem BioAssay (NCI) come the findings set out here.

The panel holds about 83,000 compounds, 20% with a hit somewhere; the sample as a whole holds those more often.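 Testing used 96-well plates and a 48-hour single-concentration exposure. Example: -40 means 40% of the starting cells died.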 A number with no mark means an inactive call. Activity calls are given as the source filed them.

The experiment concerns MCF7 breast. Nature of the experiment: NCI-60 one-dose screen, 48 h (100 = growth as untreated, 0 = no growth, -100 = all killed). The conditions noted are these: 10 µM unless noted. The protocol:
Growth inhibition of the MCF7 human tumor cell line is measured as a screen for anti-cancer activity. Cells are grown in 96 well plates and exposed to the test compound for 48 hours. Compounds are tested at a single concentration, which is 10^-5 M for most compounds. The reported endpoint is percent growth (GI% or GIPRCNT), where numbers from 0 - 100% represent growth inhibition, and numbers from -100% - 0 represent cell death. For example, a value of 40 represents 60% growth inhibition. A value of 0 means no net growth occurred over the course of the experiment. A value of -40 indicates 40% of cells at the beginning of the experiment died by the end of the experiment. A value of -100 means all cells are dead at the end of the experiment.
NCI-60 Human Tumor Cell Lines Screen was performed using the standard one-dose NCI protocol, which is described in more detail at https://dtp.cancer.gov/discovery_development/nci-60/default.htm.
Compounds with GIPRCNT values below 10 were considered active. Activity score was based on GIPRCNT using the following formula: […]
Score is 0 for GIPRCNT values of 100 or above, 50 for GIPRCNT values of 0, and 100 for GIPRCNT values of -100.
Turning to `CN(C)c1ccc(/C=N/NC(=O)CSc2nc3sc4c(c3c(=O)n2-c2ccccc2)CCCCC4)cc1`, the growth was 35%.

In the case of `C=C(CNCCO)[C@@H]1CC[C@]2(CO)CC[C@]3(C)[C@H](CC[C@@H]4[C@@]5(C)CCC(NCCO)C(C)(C)[C@@H]5CC[C@]43C)[C@@H]12` (stereo not given in full), the growth is 47.4%.

On to `O=C1CCc2c(sc3[nH]c(=S)n(-c4cc(C(F)(F)F)cc(C(F)(F)F)c4)c(=O)c23)C1`, for which the growth was 0.882% (active).

Take `CCN(CC)CCCNc1cc(OC)cc2cccnc12`: the growth is 64%.

In the case of `CC(=O)CC(=O)c1ccccc1.[Cu+2]`, the growth was 75.1%.

For `CCN1CCN(c2nc(NNC(=O)c3ccc(OC)cc3)nc(N3CCN(C(c4ccccc4)c4ccccc4)CC3)n2)CC1`, the growth was 15.9%.

For `CCOC(=O)c1c(Nc2nc3ccccc3s2)sc2c1CCC(=O)C2`, the growth is 39.3%.

`O=C(CSc1nnc(-c2ccc(Cl)c(Cl)c2)n1-c1ccccc1)Nc1ccc(C(=O)/C=C/c2ccc(Cl)cc2)cc1`: the growth was 68.1%.

`CN1CCN(CC(=O)N(C)c2ccc(N=C(c3ccccc3)c3c(O)[nH]c4ccc([N+](=O)[O-])cc34)cc2)CC1`: the growth is 21.9%.

As for `Cc1ccc(C23CCC(=O)N2CCc2cncn23)cc1` (stereo not given), the growth is 97.9%.

As for `O=C(Nc1ccc2[nH]ncc2c1)c1csc(Nc2ccccc2)n1`, the growth is 14.1%.

With `COc1ccccc1-c1nc2ccc3[nH]ncc3c2c2c1CCCC2`, the growth was 68.7%.

As to `CSc1nn2c(-c3cc4cc(Br)ccc4oc3=O)ccnc2c1C#N`, the growth is 94.9%.

As to `COc1cc(OCc2cccc(-c3ccc4c(c3)OCCO4)c2C)cc(OC)c1C=O`, the growth was 22.6%.

`C#CCOc1cccc(-c2ncnc3cc(NC(=O)CCl)ccc23)c1`: the growth was 3.63% (active).

Consider `Nc1nc(Nc2ccc([N+](=O)[O-])cc2O)nc(C(Cl)(Cl)Cl)n1`, for which the growth was 59.5%.

On to `CN1C(=O)N(C)C2C1NN=c1s/c(=C\c3ccc(F)cc3)c(=O)n12` (stereo not given), for which the growth is 4.25% (active).

For the molecule `O=C(Nc1cccc(Cl)c1)Oc1c(Cl)c(Cl)c(Cl)c(Cl)c1Cl`, the growth was 84.9%.

Consider `C=C(C)[C@@H]1CC[C@]2(C#N)CC[C@]3(C)[C@H](CC[C@@H]4[C@@]5(C)CCCNC(C)(C)[C@@H]5CC[C@]43C)[C@@H]12`, for which the growth was 20%.

In the case of `Cc1c(C(=O)C(SC(=S)N2CCOCC2)SC(=S)N2CCOCC2)nnn1-c1ccc([N+](=O)[O-])cc1`, the growth was 79.5%.

On to `C=C1/C(=C\C=C2/CCC[C@]3(C)[C@@H]([C@H](C)CCCC(C)(C)O)CC[C@@H]23)C[C@@H](OC(=O)CBr)C[C@@H]1O`, for which the growth was 34.9%.

As for `O=C(/C=C/c1ccc([N+](=O)[O-])cc1)c1cccc(Nc2nc(Nc3ccccc3)nc(Nc3ccccc3)n2)c1`, the growth was 15.6%.

Consider `C#CCOc1ccc(C2=NN(CCCC)C3N=C(Cl)c4ncn(CCCC)c4N23)cc1OCC#C` (stereo not given), for which the growth is 81.8%.

Take `Cc1c(Cl)cccc1NC(=O)c1sc2nc3c(cc2c1N)CCCC3`: the growth was 16.3%.

On to `NCCCCCNc1noc(Cc2c[nH]c3cc(Br)ccc23)n1`, for which the growth was 21.8%.

For `C#Cc1cccc(Nc2ncnc3ccc(-c4cnc(Cl)c(NS(C)(=O)=O)c4)cc23)c1`, the growth was -0.512% (active).

As for `C#CCOC(=O)C(N)CSSCC(N)C(=O)O` (stereo not given), the growth is 99.5%.

Turning to `CO[C@H]1/C=C/O[C@@]2(C)Oc3c(C)c(O)c4c(O)c(c5c(nc6cc(C)ccn65)c4c3C2=O)NC(=O)/C(C)=C\C=C\[C@H](C)[C@H](O)[C@@H](C)C(O)[C@@H](C)[C@H](OC(C)=O)[C@@H]1C` (stereo not given in full), the growth was 103%.

As for `CN(C)CCOc1ccc(/C(=C(/CCCCCCCCCC[P+](c2ccccc2)(c2ccccc2)c2ccccc2)c2ccccc2)c2ccccc2)cc1`, the growth is -77.9% (active).

For `Oc1c(Cl)cc(Cl)c2ccc(CN3CCNCC3)nc12`, the growth is 34.4%.

As for `O=C(Nc1ncc(Cc2ccccc2)s1)c1cc(-c2ccccc2)nc2ccccc12`, the growth is 91.1%.

In the case of `CCOC(=O)/C(=C\c1ccccc1Cl)P(=O)(OCC)OCC`, the growth is 17.8%.

In the case of `Cc1nc2cccc(NCc3ccc(C(=O)NO)cc3)c2c(=O)n1-c1ccccc1`, the growth was 67.1%.

Regarding `COc1ccc(C2CC(=O)Oc3c(OC)c4c(c(OC)c32)OCO4)cc1` (stereo not given), the growth was 92.7%.

As to `O=C(Nc1ccc2c(c1)-c1ccccc1C2)C1CC(=O)N(c2ccc3c(c2)OCO3)C1` (stereo not given), the growth was 65.6% [50 µM].

Take `CNc1nc2ncc(-c3c(C)noc3C)cc2n1Cc1ccccc1`: the growth was 18.6%.

Turning to `CC(=O)O[C@H]1C[C@@]2(C)[C@@H](C[C@@H](O)[C@H]3[C@@]4(C)CC[C@H](N5CCCC5)[C@@H](C)[C@@H]4CC[C@@]32C)/C1=C(\CCC=C(C)C)C(=O)O`, the growth is 90.7%.

As for `Cc1ccc(-c2nn(CC(=O)N3CCOCC3)c(N)c2C#N)cc1`, the growth was 92.5%.

For `CC1=C([Se]CC(OC(=O)[C@@H](CO)NC(=O)OC(C)(C)C)C(=O)NCCCCCC(=O)OCc2ccccc2)C(=O)c2ccccc2C1=O` (stereo not given in full), the growth was -44.7% (active).

Take `CN1CCN(Cc2ccc(NC(=O)c3cc(C#Cc4cnc(N)c5ncccc45)n(C)n3)cc2C(F)(F)F)CC1`: the growth is 39.7%.
